Data as given in PubChem BioAssay.
The source made the active and inactive calls. Unless noted, how the calls were made is not given here.

Assays:
[1] = compound effects on lung adenocarcinoma cell viability – A549, calcein-AM fluorescence, 48 h, basal, profiling panel (AID 1162); conditions: higher = more signal; further: test concentration not given here
[2] = compound effects on differentiated 3T3-L1 adipocyte viability – cell-based, 3T3-L1 adipocytes, calcein-AM fluorescence, 48 h, basal, profiling panel (AID 1163); conditions: 3T3-L1 adipocytes viability, higher = more signal; further: test concentration not given here
[3] = compound effects on hepatocellular carcinoma cell viability – HepG2, calcein-AM fluorescence, 48 h, basal, profiling panel (AID 1164); conditions: higher = more signal; further: test concentration not given here
[4] = compound effects on multiple myeloma cell viability – MM1S, calcein-AM fluorescence, 48 h, basal, profiling panel (AID 1165); conditions: higher = more signal; further: test concentration not given here
[5] = calcein-AM signal in unstimulated myeloma cells – cell-based, calcein-AM fluorescence, 48 h, PK04 Diversity Set, profiling panel (AID 1166); conditions: RPMI8226 myeloma viability, higher = more signal;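 further: cells grown under basal conditions without added stimulus; test concentration not given here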
[6] = JC-1 mitochondrial signal, unstimulated HepG2 cells – cell-based, JC-1 fluorescence, 24 h, 100 nL compound, profiling panel (AID 1167); conditions: HepG2 mitochondrial potential, higher = more signal; further: test concentration not given here
[7] = JC-1 mitochondrial signal, unstimulated adipocytes – cell-based, JC-1 fluorescence, 3T3-L1 adipocytes, 24 h, 100 nL compound, profiling panel (AID 1168); conditions: JC-1 mitochondrial fluorescence, higher = more signal, called active from +8 up or from −8 down; further: test concentration not given here
[8] = JC-1 mitochondrial signal, unstimulated myeloma cells – cell-based, JC-1 fluorescence, RPMI8226, 24 h, 100 nL compound, profiling panel (AID 1169); conditions: JC-1 mitochondrial potential fluorescence, higher = more signal; further: test concentration not given here
[9] = JC-1 mitochondrial signal, unstimulated MM1S myeloma – cell-based, JC-1 fluorescence, 24 h, 100 nL compound, profiling panel (AID 1170); conditions: MM1S mitochondrial potential, higher = more signal; further: test concentration not given here
[10] = resazurin metabolic signal in A549 cells – cell-based, resazurin fluorescence, 24 h, PK04 Diversity Set, profiling panel (AID 1171); conditions: A549 viability, higher = more signal, called active from +8 up or from −8 down; further: test concentration not given here
[11] = resazurin metabolic signal in HepG2 cells – cell-based, resazurin fluorescence, 24 h, PK04 Diversity Set, profiling panel (AID 1172); conditions: HepG2 viability, higher = more signal; further: test concentration not given here
[12] = budding yeast growth changes without added modifier – OD600, strain BY4716, 24 h, basal condition, primary screen (AID 1173); conditions: S. cerevisiae BY4716 growth, OD600, 24 h; higher = more signal, called active from +8 up or from −8 down
[13] = viability profiling in MM1S myeloma cells – cell-based, resazurin fluorescence, basal, 24 h, PK04 Diversity Set, profiling panel (AID 1174); conditions: higher = more signal, called active from +8 up or from −8 down; further: test concentration not given here
[14] = molecular target: Dihydroorotate dehydrogenase (quinone), mitochondrial (Plasmodium falciparum (isolate 3D7)) (UniProt Q08210); assay: inhibition of P. falciparum DHODH – biochemical, C-terminal His tag, absorbance 600 nm, primary screen (AID 1175); conditions: PfDHODH enzyme, DCIP absorbance 600 nm; higher = more signal, called active from +8 up or from −8 down;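 further: recombinant parasite enzyme with a five histidine tag at its C terminus; test concentration not given here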
[15] = inhibition of PAO1 biofilm formation – strain PAO1, LB-PBS medium, absorbance 600 nm, primary screen (AID 1176); further: test concentration not given here; conditions: P. aeruginosa PAO1 growth/biofilm, A600, 12 h; higher = more signal
[16] = growth modulation of vineyard yeast isolate – strain RM11-1a, OD600, basal, 24 h, primary screen (AID 1177);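 further: cultures grown under basal conditions with no added stressor; test concentration not given here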; conditions: S. cerevisiae RM11-1a growth, OD600, 24 h; higher = more signal, called active from +8 up or from −8 down
[17] = growth of efflux-deficient E. coli DRC39 – strain DRC39, OD650, 24 h, E. coli filamentation inducers, primary screen (AID 1178);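 further: growth measured as culture turbidity by optical density at 650 nm; test concentration not given here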; conditions: E. coli DRC39 acrAB, higher = more signal, called active from +8 up or from −8 down
[18] = growth of efflux-deficient E. coli DRC39 – strain DRC39, OD650, 48 h, E. coli filamentation inducers, primary screen (AID 1179);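 further: screen aims at cell division blockers that make cells filament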; conditions: E. coli DRC39 delta-acrAB growth, higher = more signal, called active from +8 up or from −8 down
[19] = viability profiling in RPMI8226 myeloma cells – cell-based, resazurin fluorescence, basal, 24 h, PK04 Diversity Set, profiling panel (AID 1180); conditions: higher = more signal;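 further: RPMI8826 multiple myeloma cell line at 5000 cells per well; test concentration not given here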
[20] = molecular target: E3 ubiquitin-protein ligase XIAP (Homo sapiens) (UniProt P98170); assay: small molecules binding XIAP protein – biophysical, small-molecule microarray, fluorescence 635 nm, primary screen (AID 1181); conditions: higher = more signal;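 further: score merges 667 nm emission and signal to noise over triplicate slides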
Sequence of E3 ubiquitin-protein ligase XIAP (Homo sapiens) (P98170 whole entry, looked up): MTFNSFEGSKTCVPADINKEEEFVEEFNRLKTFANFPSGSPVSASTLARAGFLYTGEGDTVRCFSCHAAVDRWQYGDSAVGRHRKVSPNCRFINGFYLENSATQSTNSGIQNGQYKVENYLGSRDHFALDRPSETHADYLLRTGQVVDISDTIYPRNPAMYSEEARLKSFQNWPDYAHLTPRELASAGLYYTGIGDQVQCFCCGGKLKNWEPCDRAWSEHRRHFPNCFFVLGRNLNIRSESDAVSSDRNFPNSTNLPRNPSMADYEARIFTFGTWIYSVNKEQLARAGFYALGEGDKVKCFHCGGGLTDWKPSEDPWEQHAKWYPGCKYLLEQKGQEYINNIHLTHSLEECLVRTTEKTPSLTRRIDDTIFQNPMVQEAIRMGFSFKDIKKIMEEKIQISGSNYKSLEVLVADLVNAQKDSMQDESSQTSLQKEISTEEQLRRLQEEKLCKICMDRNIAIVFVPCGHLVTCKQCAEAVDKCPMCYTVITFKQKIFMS

Sequence of Dihydroorotate dehydrogenase (quinone), mitochondrial (Plasmodium falciparum (isolate 3D7)) (Q08210 whole entry, looked up): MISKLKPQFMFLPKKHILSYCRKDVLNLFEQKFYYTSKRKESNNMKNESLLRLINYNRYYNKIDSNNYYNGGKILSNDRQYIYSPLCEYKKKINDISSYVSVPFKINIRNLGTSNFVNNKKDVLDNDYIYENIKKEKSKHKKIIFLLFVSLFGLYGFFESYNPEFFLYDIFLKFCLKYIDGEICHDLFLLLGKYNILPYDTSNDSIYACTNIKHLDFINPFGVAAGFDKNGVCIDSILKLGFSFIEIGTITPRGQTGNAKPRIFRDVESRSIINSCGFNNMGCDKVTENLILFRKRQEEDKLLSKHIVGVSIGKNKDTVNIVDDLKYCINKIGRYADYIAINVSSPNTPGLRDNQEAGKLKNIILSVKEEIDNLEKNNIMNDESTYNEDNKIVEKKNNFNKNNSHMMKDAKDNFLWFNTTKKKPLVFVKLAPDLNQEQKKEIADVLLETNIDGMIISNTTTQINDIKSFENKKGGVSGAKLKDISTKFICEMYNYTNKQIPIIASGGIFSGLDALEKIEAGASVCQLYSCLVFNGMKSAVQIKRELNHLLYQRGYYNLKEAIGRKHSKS

Compound	z-score [1]	z-score [2]	z-score [3]	z-score [4]	z-score [5]	z-score [6]	z-score [7]	z-score [8]	z-score [9]	z-score [10]	z-score [11]	z-score [12]	z-score [13]	composite z-score [14]	z-score [15]	z-score [16]	z-score [17]	z-score [18]	z-score [19]	composite z-score [20]
CN(C)CCCCNC(=O)[C@H]1C[C@H]2C(=O)N[C@@H](CCCCN(C)C)C(=O)N2[C@H]1c1ccc(O)cc1	0.897	0.613	0.218	0.428	1.26	0.754	0.903 (inactive)	-0.623	-0.379	1.2 (inactive)	0.828	-1.95 (inactive)	0.419 (inactive)	0.245 (inactive)	0.655 (inactive)	-1.52 (inactive)	1.12 (inactive)	1.67 (inactive)	1.82	-0.127
O=C(NCC(F)(F)F)[C@@H]1c2ccccc2C(=O)N(Cc2cc(C(F)(F)F)cc(C(F)(F)F)c2)[C@H]1c1ccc(CO)cc1	0.964	-0.0843	1.42	-0.202	1.07	1.95	1.36 (inactive)	0.801	-0.626	0.651 (inactive)	0.0606	1.26 (inactive)	0.885 (inactive)	0.398 (inactive)	-0.0249 (inactive)	0.378 (inactive)	0.783 (inactive)	1.41 (inactive)	1.1	0.295
CC(CO)N1C(=O)[C@@H]2[C@H]3C(=O)OCC=C[C@H]3OC23C=CCN(c2ccc4ccccc4c2)C(=O)[C@@H]13 (stereo not given in full)	0.0456	0.0291	-0.432	-0.496	-0.149	-0.626	-0.654 (inactive)	0.109	0.563	0.873 (inactive)	0.984	-0.0392 (inactive)	0.224 (inactive)	0.0007 (inactive)	-0.0432 (inactive)	-0.405 (inactive)	-0.398 (inactive)	-0.534 (inactive)	0.492	-0.138
COC(=O)[C@@]1(Cc2ccc(F)cc2)[C@H]2c3cc(C(=O)N4CCCC4)n(Cc4ccc(C(F)(F)F)nc4)c3C[C@H]2CN1C(=O)c1ccccc1	-0.29	0.585	-1.06	-2.08	-1.37	1.69	-0.439 (inactive)	-0.799	-0.873	0.052 (inactive)	-0.213	1.12 (inactive)	-1.23 (inactive)	-0.456 (inactive)	-0.691 (inactive)	1.09 (inactive)	-0.83 (inactive)	0.0871 (inactive)	-1.11	0.153
COCCOC(=O)N1C(=O)[C@@]2(c3cc(C#CC4=CCCCC4)ccc31)[C@H](C(=O)N1CCCCCCC1)[C@H]1C(=O)O[C@H](c3ccccc3)[C@H](c3ccccc3)N1[C@@H]2c1ccccc1OCCO	-0.314	0.922	-0.107	-0.99	-0.813	0.0436	0.992 (inactive)	-0.966	-0.982	0.356 (inactive)	1.84	0.615 (inactive)	0.209 (inactive)	-0.434 (inactive)	0.526 (inactive)	0.511 (inactive)	-0.294 (inactive)	-1.14 (inactive)	0.185	-0.0244
C=CCNC(=O)[C@H]1[C@@H]2C(=O)O[C@@H](c3ccccc3)[C@@H](c3ccccc3)N2[C@@H](c2ccc(OCCO)cc2)[C@]12C(=O)Nc1ccc(C#Cc3ccc(OC)cc3)cc12	-1.09	2.01	-0.845	-0.291	-2.14	-1.38	3.11 (inactive)	-1.22	-0.867	-1.04 (inactive)	-1.06	2.32 (inactive)	-0.512 (inactive)	-2.27 (inactive)	2.18 (inactive)	3.66 (inactive)	-0.672 (inactive)	-0.995 (inactive)	-1.29	1.29
CC(C)[Si](C#Cc1ccccc1)(O[C@H](c1ccccc1)c1cn(Cc2ccccc2)nn1)C(C)C	-1.6	-0.433	-2.13	-1.8	-2.46	-1.19	0.24 (inactive)	-0.425	-0.0328	-0.486 (inactive)	-0.001	-16.7 (active)	0.141 (inactive)	-1.03 (inactive)	-0.571 (inactive)	-0.282 (inactive)	1.67 (inactive)	0.79 (inactive)	0.253	-0.516
C=CCN1C(=O)[C@@]2(O[C@@H](CCO)[C@H]([Si](C)(C)c3ccc(OC)cc3)[C@H]2C)c2cc(N3CCCCC3=O)ccc21	-0.816	0.146	-4.51	-2.69	-4.05	-1.44	-0.0545 (inactive)	-1.01	-1.75	-2.04 (inactive)	-2.74	0.208 (inactive)	-4.57 (inactive)	-1.11 (inactive)	0.568 (inactive)	2.45 (inactive)	1.16 (inactive)	0.777 (inactive)	-5.44	0.271
C=C[C@H](C)[C@@H](OC(=O)Nc1ccc(SC)cc1)c1ccc(OCCO)cc1	-0.305	-0.0489	-0.232	-1.69	-1.81	-3.37	-0.168 (inactive)	-0.639	-0.114	-0.505 (inactive)	-1.01	-0.773 (inactive)	-0.715 (inactive)	0.918 (inactive)	0.696 (inactive)	1.08 (inactive)	-1.55 (inactive)	-1.71 (inactive)	-0.894	-0.208
CC(C)N1CC=CC23O[C@@H]4/C=C\CCCOC(=O)C4[C@H]2C(=O)N(C(C)CO)[C@@H]3C1=O (stereo not given in full)	0.0513	0.512	-0.145	0.967	0.629	0.412	-1.54 (inactive)	0.0317	-1.08	0.753 (inactive)	0.876	-1.69 (inactive)	0.832 (inactive)	-0.555 (inactive)	0.0126 (inactive)	0.14 (inactive)	1.1 (inactive)	0.906 (inactive)	0.734	-0.102
CC[C@@H]1C=C(C(=O)O)[C@H](c2cccc(Cl)c2)N1S(=O)(=O)c1ccc(C)cc1	-0.0107	-0.762	0.223	0.126	0.0221	-0.743	-0.41 (inactive)	-0.623	-0.343	-0.628 (inactive)	-0.722	-0.423 (inactive)	-0.869 (inactive)	-0.831 (inactive)	-0.184 (inactive)	-0.285 (inactive)	-0.647 (inactive)	-0.55 (inactive)	-1.89	1.12
O=C1NC(=O)C2C1C=CC(C(O)C(c1ccccc1)c1ccccc1)N2Nc1ccccn1 (stereo not given)	0.795	-0.46	0.605	0.332	0.077	0.176	-0.219 (inactive)	0.432	0.525	-0.0343 (inactive)	-0.187	-0.639 (inactive)	-0.408 (inactive)	1.72 (inactive)	0.916 (inactive)	0.419 (inactive)	-0.156 (inactive)	-0.284 (inactive)	0.261	0.417
CC1C2C(CCCO)=CC(C3C(=O)N(C)C(=O)C23)N1Cc1cccc(OC(F)(F)F)c1 (stereo not given)	-0.45	0.924	-0.399	-0.83	-0.423	0.779	0.0323 (inactive)	0.258	0.675	-0.791 (inactive)	-1.25	-2.02 (inactive)	-0.244 (inactive)	0.131 (inactive)	-0.0099 (inactive)	0.481 (inactive)	0.224 (inactive)	-0.0843 (inactive)	-0.278	0.245
C=CC[C@]12N=C(c3ccc(OCCCO)cc3)O[C@H]1c1ccccc1N(CCC)C2=O	-1.36	0.538	-0.454	-2.03	-3.07	0.788	1.85 (inactive)	-1.07	-0.207	0.266 (inactive)	-0.151	-1.91 (inactive)	-1.14 (inactive)	-0.536 (inactive)	1.24 (inactive)	0.208 (inactive)	0.181 (inactive)	-0.464 (inactive)	-0.65	0.0655
COC(=O)C1=CC(c2ccc(CO)cc2)=CC(C2CC2)N(Cc2cc3c(cc2Br)OCO3)C=C1C(=O)OC (stereo not given)	-0.0232	0.679	0.522	-0.785	-2.39	0.733	0.278 (inactive)	-0.563	-1.34	-1.15 (inactive)	-0.0995	-3.02 (inactive)	-1.42 (inactive)	-4.43 (inactive)	0.158 (inactive)	-0.069 (inactive)	0.164 (inactive)	-0.0391 (inactive)	-1.25	0.172
CC[C@@H](O[Si](C#C[Si](C(C)C)(C(C)C)C(C)C)(C(C)C)C(C)C)c1cn([C@H](CO)Cc2ccccc2)nn1	-0.28	-1.04	0.928	0.297	0.944	0.74	-0.123 (inactive)	-0.0761	-0.757	0.194 (inactive)	1.03	1.79 (inactive)	0.604 (inactive)	-0.572 (inactive)	0.183 (inactive)	0.959 (inactive)	-0.316 (inactive)	0.413 (inactive)	1.24	-0.207
CCOC(=O)C=C1C[C@@H](c2cccc([N+](=O)[O-])c2)O[C@@H](c2cccc([N+](=O)[O-])c2)O1	-0.865	-0.477	0.177	-0.71	-0.588	3.97	0.94 (inactive)	0.779	-0.351	1.44 (inactive)	0.151	2.03 (inactive)	0.226 (inactive)	0.917 (inactive)	0.285 (inactive)	1.79 (inactive)	-0.402 (inactive)	0.335 (inactive)	-0.969	0.127
